Screening data deposited in PubChem BioAssay by several laboratories.
Mtb UGM inh – blocks M. tuberculosis UGM enzyme. 0.06% of 320,000 active. inhibition, % at 10 µM. P9WIQ1. purified UGM, fluorescence polarization probe displacement; in the data active means inhibition above about 10%, passing the limit was not always enough
Target sequence (P9WIQ1 whole entry, looked up): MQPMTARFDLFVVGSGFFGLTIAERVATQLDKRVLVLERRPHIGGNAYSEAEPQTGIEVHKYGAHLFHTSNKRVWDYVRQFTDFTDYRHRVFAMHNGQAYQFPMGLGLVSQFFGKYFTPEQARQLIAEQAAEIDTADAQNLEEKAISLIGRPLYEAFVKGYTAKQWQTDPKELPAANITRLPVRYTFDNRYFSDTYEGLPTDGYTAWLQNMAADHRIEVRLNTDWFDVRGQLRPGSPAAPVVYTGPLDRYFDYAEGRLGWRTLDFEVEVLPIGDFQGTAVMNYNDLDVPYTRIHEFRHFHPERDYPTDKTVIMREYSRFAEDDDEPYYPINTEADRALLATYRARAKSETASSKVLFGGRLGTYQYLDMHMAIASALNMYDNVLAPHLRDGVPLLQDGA
BH1578 lux ind – inducers of Vibrio cholerae quorum light production without autoinducers. V. cholerae BH1578 lux reporter, luminescence, 6 h. activation, % at 18.7 µM. 0.16% of 350,000 active. AID 588436; in the data active means activation mostly above about 9.7%, no sharp cut-off
Rv3671c inh – inhibits the M. tuberculosis serine protease Rv3671c | P9WHR9 | 0.048% of 320,000 active | inhibition, % at 5.96 µM; in the data active means inhibition above about 38%;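 further: extracellular domain of Rv3671c used as enzyme; 0% = enzyme with DMSO and 100% = no enzyme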
GDH-TPI counter-1 – inhibits GDH-TPI coupling enzymes, artifact for Mtb FBA screen | GDH-TPI coupled enzyme counterscreen, NADH absorbance | inhibition, % at 4.8 µM | 1.2% of 360,000 active | AID 588335; in the data active means inhibition above about 30%;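 further: 0% = DMSO wells and 100% = wells lacking the enzyme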
FBA Mtb inh – Mtb fructose-bisphosphate aldolase inhibition; inhibition, % at 1 µM; 2.3% of 360,000 active; P9WQA3; purified M. tuberculosis FBA, fluorescence read-out;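 further: 0% = vehicle and 100% = reference inhibitor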
RecA splice inh – Mtb RecA intein splicing inhibition | inhibition, % (no concentration beside the values) | P9WHJ3 | cell-free RecA intein splicing, fluorescence | AID 2221 | 0.75% of 290,000 active; in the data active means inhibition above about 30%;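 further: 0% = vehicle wells and 100% = reference inhibitor control wells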
Mtb FBA inh conf – confirmation of M. tuberculosis fructose-bisphosphate aldolase inhibitors | purified M. tuberculosis FBA, fluorescence read-out | shares compounds with FBA Mtb inh | AID 651616 | 78% of 5,600 active | inhibition, % at 1 µM;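 further: 0% = vehicle wells and 100% = reference inhibitor wells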
GDH-TPI counter-2 – GDH-TPI inhibition counter-screen for FBA inhibitors. AID 652141. 81% of 5,600 active. shares compounds with FBA Mtb inh. inhibition, % at 1 µM. GDH-TPI coupled enzyme counterscreen, fluorescence; in the data active means inhibition above about 10%
Starred values were filed as active, the others as inactive; i = inactive; . = no result shown; + = active, no number. Only some compounds are listed: those with a hit (about 4.1% of all), similar ones and a draw of the others. Unless noted, no stated cut-off is given here; in the data, active means inhibition above about 27%; inactive means the rest.

SMILES | Mtb UGM inh | BH1578 lux ind | Rv3671c inh | GDH-TPI counter-1 | FBA Mtb inh | RecA splice inh | Mtb FBA inh conf | GDH-TPI counter-2
COc1ccc(C(=O)Nc2cccc([N+](=O)[O-])c2)cc1Br | 1 | 1 | 8 | 2 | 2 | -2 | . | .
CCCOc1ccc(F)cc1-c1cc(C(=O)NCc2cccc(Cl)c2)[nH]n1 | . | -5 | . | -1 | -1 | . | . | .
O=C(NCCc1ccccc1)C1Cc2c(-c3ccc4c(c3)OCO4)ccnc2O1 (stereo unspecified) | . | 0 | . | -4 | 47* | . | 29* | 36*
O=C1c2ccccc2NC(c2ccc([N+](=O)[O-])cc2)N1O (stereo unspecified) | 0 | -1 | 17 | 8 | 0 | -3 | . | .
CN(C)c1ccc(-c2ccnc3c2CC(C)(C(=O)NCc2ccncc2)O3)cc1 (stereo unspecified) | . | -1 | . | 34* | 60* | . | 178* | 145*
CCN(CC)C(=O)Cc1cc(C(=O)O)c2ccccc2n1 | 0 | 0 | -1 | 6 | 5 | 1 | . | .
CCOC(=O)C1=C(COC(=O)c2ccc(OC)c(S(=O)(=O)N3CCOCC3)c2)NC(=O)NC1C (stereo unspecified) | . | -1 | . | 9 | 1 | . | . | .
Cc1ccc2c(c1)CC1(CN2C)C(=O)NC(=O)N(c2ccccc2C)C1=O (stereo unspecified) | 1 | i | 2 | 0 | 1 | -2 | . | .
COc1ccc2oc(C(=O)Nc3nnc(C)s3)c(C)c2c1 | 2 | i | -3 | 23 | 29* | . | 81* | 63*
O=C(c1ccco1)N1CCN(Cc2cccc3ccccc23)CC1 | 1 | i | 14 | 4 | 3 | 3 | . | .
CC(O)c1cc2c(cc1NC(=O)c1cnn3c1NC(c1ccco1)CC3C(F)(F)F)OCO2 (stereo unspecified) | -2 | i | -8 | 7 | 48* | -4 | 57* | 55*
O=C(O)CCC(=O)Nc1nc2nccc(-c3ccccc3)n2n1 | 0 | -4 | -2 | 12 | 45* | 0 | + | 181*
COCCNc1nc(NCCN2CCNC2=O)c2sccc2n1 | . | -1 | . | 12 | 3 | . | . | .
CCCCC(=O)Nc1cccc(-c2ccc3nncn3n2)c1 | -2 | i | 9 | 12 | -5 | 3 | . | .
COC(OC)c1ccc(C#N)c(=O)[nH]1 | -3 | 0 | -3 | 9 | 58* | -2 | -8 | -5
Cc1cccc(-c2oc3ccccc3c2C#CCCO)c1 | 0 | i | -7 | 8 | 12 | 9 | . | .
Cc1ccc2cc3cc(C(=O)NCCCN4CC(C)CC(C)C4)oc3nc2c1 (stereo unspecified) | 0 | 3 | -9 | 14 | 85* | -7 | 56* | 36*
CCSC1=N/C(=C\c2ccccc2)C(=O)N1 | 0 | -1 | 1 | 12 | 3 | 1 | . | .
CC(=O)C1=C(O)C(=O)N(c2ccc(O)cc2)C1c1ccc(F)cc1 (stereo unspecified) | 0 | i | 1 | 11 | 0 | 4 | . | .
COC(=O)Nc1nnc(-c2ccc(OC)cc2)s1 | -1 | 0 | -1 | 16 | 43* | . | 58* | 56*
COC1CCCN(C(=O)c2ccc(OC3CCN(S(=O)(=O)N(C)C)CC3)cc2)C1 (stereo unspecified) | -1 | i | 1 | -7 | 4 | -4 | . | .
O=S(=O)(Nc1cccc2ccccc12)N1CCCC1 | 5 | i | -2 | -5 | 28* | 3 | 72* | 59*
COCCN1C=C(C(=O)OC)C(c2ccc(OC)c(OC)c2)C(C(=O)OC)=C1 | 0 | 10 | 9 | 10 | 29* | 3 | 135* | 98*
CCn1cnc2c(oc3ccccc32)c1=O | 2 | -3 | 6 | 1 | 44* | 1 | 177* | 127*
